In all, about 33,000 sequences were measured (“E-score (-0.5 to 0.5)”: median about -0.056, highest 2% from about 0.38 on). The list comes from a sample in which the highest values are over-represented; it also holds similar and randomly drawn sequences.
Target: Stb4 (UniProt P50104)
Assay: PBM E-score (8-mer binding enrichment) (E-score (-0.5 to 0.5)); higher = stronger / more preferred TF binding
Conditions: protein concentration: 200 nM; construct: GST-DNA-binding domain
Description: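 Universal 'all 10-mer' protein binding microarrays (Agilent AMADID 015681) probed with GST-tagged S. cerevisiae TFs (full-length or DBD) made by in vitro transcription/translation (PURExpress), about 100-200 nM. Bound TF was detected with fluorescent anti-GST. Each ungapped 8-mer (which stands for itself and its reverse complement) is scored by the PBM enrichment score (E-score), a modified Wilcoxon-Mann-Whitney statistic from -0.5 to +0.5, computed with the Universal PBM Analysis Suite. Scale: above 0.35 generally sequence-specific binding.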

Sequence of UniProt P50104 (P50104 whole entry): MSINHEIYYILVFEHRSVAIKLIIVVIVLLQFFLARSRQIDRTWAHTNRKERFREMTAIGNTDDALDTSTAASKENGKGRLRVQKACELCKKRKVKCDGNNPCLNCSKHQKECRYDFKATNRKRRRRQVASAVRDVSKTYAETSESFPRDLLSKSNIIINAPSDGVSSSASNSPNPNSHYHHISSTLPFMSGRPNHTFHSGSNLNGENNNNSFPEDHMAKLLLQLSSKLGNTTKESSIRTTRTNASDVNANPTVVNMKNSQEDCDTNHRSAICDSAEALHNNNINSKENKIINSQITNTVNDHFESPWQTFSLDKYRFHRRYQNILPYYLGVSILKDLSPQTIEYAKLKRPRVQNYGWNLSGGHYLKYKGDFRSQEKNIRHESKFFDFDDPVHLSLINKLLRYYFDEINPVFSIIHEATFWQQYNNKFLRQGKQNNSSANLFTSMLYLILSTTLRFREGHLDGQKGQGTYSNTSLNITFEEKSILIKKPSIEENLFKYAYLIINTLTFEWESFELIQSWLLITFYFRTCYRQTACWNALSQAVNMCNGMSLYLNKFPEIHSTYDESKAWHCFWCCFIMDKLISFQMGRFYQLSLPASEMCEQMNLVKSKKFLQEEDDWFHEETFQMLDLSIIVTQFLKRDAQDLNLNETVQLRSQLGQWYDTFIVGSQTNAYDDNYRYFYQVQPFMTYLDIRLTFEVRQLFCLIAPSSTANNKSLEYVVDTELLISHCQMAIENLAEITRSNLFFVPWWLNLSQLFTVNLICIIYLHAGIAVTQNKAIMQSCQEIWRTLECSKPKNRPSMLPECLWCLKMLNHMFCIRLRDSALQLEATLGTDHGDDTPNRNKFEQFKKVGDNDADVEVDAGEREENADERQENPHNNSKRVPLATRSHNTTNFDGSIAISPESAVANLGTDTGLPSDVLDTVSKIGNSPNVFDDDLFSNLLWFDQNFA

| Sequence | PBM E-score |
| --- | --- |
| CCGGGCCG | 0.382 |
| CCCGGACC | 0.26 |
| CCGGGCCC | 0.303 |
| CAGGATTA | 0.00923 |
| TGCCAAAA | -0.0796 |
| AATCGGCA | 0.32 |
| ACACCAAT | 0.00344 |
| CCCGAATC | 0.397 |
| CGCCGGAC | 0.146 |
| GGGATACC | 0.184 |
| AAAAGATT | -0.0765 |
| AATGTTTG | -0.0254 |
| CCTATCCC | 0.176 |
| GTTCCCGA | 0.419 |
| CACCTCCA | -0.167 |
| CCTTCCGC | 0.306 |
| CTCGACAC | -0.144 |
| TAGGATCA | -0.0704 |
| CCAATATC | 0.137 |
| CACTGCCA | -0.176 |
| GAGTCGGA | 0.387 |
| AGGTTTAC | -0.0584 |

| Sequence | PBM E-score |
| --- | --- |
| ACCATATA | -0.114 |
| AGAAGGAA | 0.0573 |
| ACCACATG | -0.182 |
| AACTCGGG | 0.383 |
| ATCTTCGC | 0.016 |
| CGTGGCAC | -0.178 |
| AATGATTG | -0.164 |
| CAGTGTGG | -0.271 |
| GGGAACAA | 0.225 |
| TTCGGAAA | 0.474 |
| GTATTATA | 0.0782 |
| TATTCCAA | -0.113 |
| CAGACGAA | 0.0157 |
| CCTCCGGA | 0.307 |
| CTCCGATA | 0.275 |
| CAGAATAA | -0.0851 |
| ACTGTCTG | -0.0825 |
| GACTCGCA | -0.0572 |
| AACCGGAT | 0.383 |
| AAAAAGGT | -0.106 |
| CACCTGCG | -0.018 |
| GCGGGTAA | 0.325 |

| Sequence | PBM E-score |
| --- | --- |
| ATCGGAAG | 0.433 |
| CCCGGACA | 0.264 |
| ACTCTCGG | 0.416 |
| CCCCGAGA | 0.326 |
| ATTCAACC | 0.00448 |
| CATCCGGG | 0.397 |
| CCGGAACC | 0.41 |
| CACTGTGA | -0.018 |
| ATACGGAA | 0.36 |
| ACCCCGAG | 0.333 |
| ACTCCGAG | 0.395 |
| ATTTCCGG | 0.426 |
| GACCTTAA | -0.145 |
| ATATAGCA | -0.202 |
| AACTAACT | 0.0909 |
| AACCGAAT | 0.325 |
| GCTCCGGA | 0.346 |
| TGACGGAA | 0.312 |
| AATGCGAA | 0.0466 |
| ACAGGCAT | -0.242 |
| ACGCCATA | -0.131 |
| AGCATCCG | 0.419 |

| Sequence | PBM E-score |
| --- | --- |
| GCCCTGCC | 0.0895 |
| CCCATTAC | -0.104 |
| CGGAACTC | 0.401 |
| GGCGGAAA | 0.277 |
| ACTCCAAA | -0.0951 |
| CACCTGAG | -0.337 |
| ACCCGAGT | 0.423 |
| ATGAAGGG | -0.114 |
| AGCCGATG | 0.321 |
| AAATCTAT | -0.00166 |
| CTGGTGGC | -0.167 |
| CACGTGTA | -0.0718 |
| ATTTCGGC | 0.371 |
| CATGCCGA | 0.353 |
| AGTTTTCG | 0.152 |
| CCCATTCA | -0.0249 |
| GGGGCCGA | 0.174 |
| CCGAGTCC | 0.403 |
| TCTCGTAA | 0.00218 |
| GGTTTTTA | -0.0968 |
| TGGGATAA | -0.182 |
| AAGCAAAC | -0.0582 |

| Sequence | PBM E-score |
| --- | --- |
| CCGTTCCG | 0.431 |
| AACGGAAG | 0.284 |
| AACTGTGC | -0.157 |
| ATCTTCCC | 0.226 |
| ATGTCGGA | 0.389 |
| ATATCGGG | 0.306 |
| GTTCGGTA | 0.425 |
| TCGGATCA | 0.46 |
| CTAACCGC | 0.0169 |
| AGGATGTC | -0.0723 |
| ACTTTCGG | 0.416 |
| GAGCCGAC | 0.296 |
| CGATCCGC | 0.325 |
| ACCTCCCT | -0.111 |
| GATCGTAA | -0.0241 |
| ATTCATCC | 0.202 |
| GGCCCGGA | 0.402 |
| ACGTTCCA | -0.0774 |
| AGTCTTCG | -0.008 |
| ATTCCGGC | 0.354 |
| ATACGAGC | -0.141 |
